Measured values as given in PubChem BioAssay (NCATS).
Results filed as inconclusive are left out. Activity calls are given as the source filed them. Unless noted, calls follow the shape of the dose curve; as a rule, active = well fitted curve in the direction sought with a large enough effect; inconclusive = small, poorly fitted or top-dose-only effect, or another doubt; inactive = no such curve, though single readings can be large; an effect the other way counts as inactive or inconclusive.

Assays:
[1] = qHTS for Inhibitors of the Functional Ribonucleoprotein Complex (vRNP) of Lassa (LASV) Arenavirus: LASV Primary Screen - GLuc reporter signal (AID 1347082; calls by dose curve; tested in HEK293 reporter line; also: series mostly up to about 57 µM; % is scaled to controls: 0 for no effect and ±100 for the full control effect; nearly all actives have a fitted effect of over 60% in size)
[2] = qHTS for Inhibitors of the Functional Ribonucleoprotein Complex (vRNP) of Lassa (LASV) Arenavirus: Viability assay - alamar blue signal for LASV Primary Screen (AID 1347083; calls by dose curve; tested in HEK293 reporter line; also: series mostly up to about 57 µM; % is scaled to controls: 0 for no effect and ±100 for the full control effect; nearly all actives have a fitted effect of over 80% in size)
[3] = qHTS for Inhibitors of the Functional Ribonucleoprotein Complex (vRNP) of Lymphocytic Choriomeningitis Arenaviruses (LCMV): Viability assay - alamar blue signal for LCMV Primary Screen (AID 1347085; calls by dose curve; tested in HEK293 reporter line; also: series mostly up to about 57 µM; % is scaled to controls: 0 for no effect and ±100 for the full control effect; nearly all actives have a fitted effect of over 80% in size)
[4] = molecular target: Nucleoprotein (Lymphocytic choriomeningitis virus (strain Armstrong)) (UniProt P09992); test: qHTS for Inhibitors of the Functional Ribonucleoprotein Complex (vRNP) of Lymphocytic Choriomeningitis Arenaviruses (LCMV): LCMV Primary Screen - GLuc reporter signal (AID 1347086; calls by dose curve; also: series mostly up to about 57 µM; % is scaled to controls: 0 for no effect and ±100 for the full control effect; nearly all actives have a fitted effect of over 70% in size)
Sequence of Nucleoprotein (Lymphocytic choriomeningitis virus (strain Armstrong)) (P09992 whole entry, looked up): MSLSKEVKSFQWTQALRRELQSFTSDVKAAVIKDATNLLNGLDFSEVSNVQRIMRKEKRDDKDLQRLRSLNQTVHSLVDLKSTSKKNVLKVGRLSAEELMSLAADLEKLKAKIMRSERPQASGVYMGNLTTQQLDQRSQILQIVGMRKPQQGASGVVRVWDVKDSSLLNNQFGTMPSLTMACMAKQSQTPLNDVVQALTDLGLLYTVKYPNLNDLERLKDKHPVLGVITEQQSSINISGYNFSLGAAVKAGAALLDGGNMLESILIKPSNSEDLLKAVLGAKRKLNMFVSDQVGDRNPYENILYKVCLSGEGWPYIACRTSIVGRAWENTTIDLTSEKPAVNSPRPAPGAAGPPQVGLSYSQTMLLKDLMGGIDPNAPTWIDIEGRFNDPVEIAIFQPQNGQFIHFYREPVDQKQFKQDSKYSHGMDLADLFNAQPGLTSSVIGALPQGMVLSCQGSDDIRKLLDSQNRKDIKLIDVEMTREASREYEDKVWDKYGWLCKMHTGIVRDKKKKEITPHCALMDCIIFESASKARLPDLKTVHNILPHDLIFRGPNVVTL

[5] = molecular target: Nuclear receptor subfamily 1 group I member 3 (Homo sapiens) (UniProt Q14994); test: Primary qHTS for antagonist of constitutive androstane receptor (CAR) against the NCATS DSHEA and TCM libraries (AID 1794836);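 also: HepG2 cells stably expressing hCAR with CYP2B6 luciferase reporter stimulated by CITCO; series mostly up to about 40 µM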
Sequence of Nuclear receptor subfamily 1 group I member 3 (Homo sapiens) (Q14994 whole entry, looked up): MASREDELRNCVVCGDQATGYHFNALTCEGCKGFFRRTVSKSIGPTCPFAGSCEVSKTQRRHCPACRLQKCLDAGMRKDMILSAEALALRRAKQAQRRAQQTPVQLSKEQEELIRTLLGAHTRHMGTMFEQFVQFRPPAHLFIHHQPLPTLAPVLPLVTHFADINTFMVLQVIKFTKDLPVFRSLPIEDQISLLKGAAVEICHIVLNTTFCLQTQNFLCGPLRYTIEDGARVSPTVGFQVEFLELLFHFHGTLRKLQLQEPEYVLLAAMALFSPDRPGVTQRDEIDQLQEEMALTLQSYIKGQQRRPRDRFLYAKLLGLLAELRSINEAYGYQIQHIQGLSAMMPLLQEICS
Outline: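 Antagonist mode: CAR reporter luminescence (ONE-Glo) in HepG2-CYP2B6-hCAR cells stimulated with 48 uM CITCO (final) over 24 h at 37 C, compounds titrated; viability read first by CellTiter-Fluor fluorescence.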

[6] = Validation screen for inhibitors of Lassa infection (AID 463096; calls by dose curve; also: % is scaled to controls: 0 for no effect and ±100 for the full control effect)
[7] = HepG2 viability counterscreen (readout 2: ATP content) against the NCATS DSHEA and TCM libraries (AID 1794840);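 also: HepG2 cells exposed to substances for about 24 h; 0% is about no effect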
Outline: (§1)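 HepG2 cells (1,000 cells/well) attached ~4 h, then treated ~24 h at 37C with substances. Protease activity read by GF-AFC (25 uM final, 30 min, Ex/Em 380/510 nm); ATP content then by CellTiter-Glo luminescence.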

[8] = HepG2 viability counterscreen (readout 1: protease activity) against the NCATS DSHEA and TCM libraries (AID 1794841);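 also: cells exposed to compounds for about 24 h before the protease read; 0% is about no effect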
Outline: as §1

[9] = molecular target: Cytochrome P450 2D6 (Homo sapiens) (UniProt P10635); test: qHTS for inhibitors of CYP2D6 against the NCATS DSHEA and TCM libraries (AID 1919972); also: % is scaled to controls: 0 for no effect and ±100 for the full control effect
Sequence of Cytochrome P450 2D6 (Homo sapiens) (P10635 whole entry, looked up): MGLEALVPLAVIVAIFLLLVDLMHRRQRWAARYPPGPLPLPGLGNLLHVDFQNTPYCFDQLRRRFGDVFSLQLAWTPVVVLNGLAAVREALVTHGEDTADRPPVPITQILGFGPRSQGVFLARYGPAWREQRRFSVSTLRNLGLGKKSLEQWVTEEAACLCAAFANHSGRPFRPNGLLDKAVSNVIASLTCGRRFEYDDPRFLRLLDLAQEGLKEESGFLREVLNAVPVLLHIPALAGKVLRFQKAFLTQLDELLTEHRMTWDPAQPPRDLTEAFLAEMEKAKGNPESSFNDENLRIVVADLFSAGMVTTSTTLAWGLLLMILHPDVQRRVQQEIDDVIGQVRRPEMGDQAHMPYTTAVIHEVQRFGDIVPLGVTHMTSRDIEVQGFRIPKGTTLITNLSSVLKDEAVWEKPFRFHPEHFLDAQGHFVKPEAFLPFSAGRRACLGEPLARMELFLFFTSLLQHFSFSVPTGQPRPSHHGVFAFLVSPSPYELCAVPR
Outline: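 CYP2D6 enzyme with pro-luciferin substrate in manufacturer buffer (typically 100 mM KPO4), preincubated 15 min RT with substances (most at 19.5 nM upward); NADPH regeneration system (1x) started 30–45 min RT reaction; P450-Glo luminescence read after 30 min; quinidine as intraplate control.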

[10] = KB-3-1 P-gp reporter qHTS against the NCATS DSHEA and TCM libraries (AID 1919975); also: 0% is about no effect
Outline: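 Parental KB-3-1 human cervical adenocarcinoma cells (500 cells/well, DMEM + 10% FBS) were treated with substances for ~72 h at 37C; viability was read by CellTiter-Glo luminescence.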

[11] = molecular target: Cytochrome P450 1A2 (Homo sapiens) (UniProt P05177); test: qHTS for inhibitors of CYPIA2 against the NCATS DSHEA and TCM libraries (AID 1919976);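 also: light from luciferin formed by CYP1A2 from a pro-luciferin substrate; series mostly up to about 37 µM; % is scaled to controls: 0 for no effect and ±100 for the full control effect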
Sequence of Cytochrome P450 1A2 (Homo sapiens) (P05177 whole entry, looked up): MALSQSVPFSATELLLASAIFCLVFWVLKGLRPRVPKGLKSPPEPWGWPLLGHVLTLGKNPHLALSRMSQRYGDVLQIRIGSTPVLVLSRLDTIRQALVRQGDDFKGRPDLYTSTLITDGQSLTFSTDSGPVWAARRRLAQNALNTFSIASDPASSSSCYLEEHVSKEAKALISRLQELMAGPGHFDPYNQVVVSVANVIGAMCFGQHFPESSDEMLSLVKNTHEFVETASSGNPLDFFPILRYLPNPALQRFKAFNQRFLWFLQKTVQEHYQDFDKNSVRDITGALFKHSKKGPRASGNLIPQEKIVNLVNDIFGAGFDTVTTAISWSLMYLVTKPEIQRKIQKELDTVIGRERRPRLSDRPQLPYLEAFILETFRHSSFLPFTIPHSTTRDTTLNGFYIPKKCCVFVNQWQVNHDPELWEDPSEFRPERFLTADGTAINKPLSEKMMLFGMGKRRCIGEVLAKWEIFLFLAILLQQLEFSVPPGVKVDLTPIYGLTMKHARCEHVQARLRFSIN
Outline: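 Enzyme and pro-luciferin substrate, or substrate alone as no-enzyme background, are pre-incubated with test samples for 15 min at room temperature. NADPH regeneration system (1x final) initiates a 30-45 min dark reaction; luciferase detection reagent follows before luminescence reading.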

[12] = qHTS Counterscreen for compound interference against the NCATS DSHEA and TCM libraries (AID 1919978); conditions: firefly luciferase detection reagent interference, luminescence; also: % of control where 0% means no effect
Outline: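 D-luciferin (1 uM final) or 100 mM potassium phosphate buffer alone was preincubated 15 min at RT with compounds (19.5 nM to 39.8 uM final). Luciferin detection reagent was then added and luminescence read after 30 min at RT.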

[13] = Dual reporter qHTS for agonist of Pregnane X Receptor (hPXR) against the NCATS DSHEA and TCM libraries: Fluorescence readout (AID 1920058); also: 0% is about no effect
Outline: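 Cells were plated at 2000 per well and allowed to attach for 5 h. Test substances were pinned in and incubated roughly 24 h. CellTiter-Fluor was then added and fluorescence measured after 1 h.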

[14] = molecular target: Nuclear receptor subfamily 1 group I member 2 (Homo sapiens) (UniProt O75469); test: Dual reporter qHTS for agonist of Pregnane X Receptor (hPXR) against the NCATS DSHEA and TCM libraries: Luminescence readout (AID 1920059); also: 0% is about no effect
Sequence of Nuclear receptor subfamily 1 group I member 2 (Homo sapiens) (O75469 whole entry, looked up): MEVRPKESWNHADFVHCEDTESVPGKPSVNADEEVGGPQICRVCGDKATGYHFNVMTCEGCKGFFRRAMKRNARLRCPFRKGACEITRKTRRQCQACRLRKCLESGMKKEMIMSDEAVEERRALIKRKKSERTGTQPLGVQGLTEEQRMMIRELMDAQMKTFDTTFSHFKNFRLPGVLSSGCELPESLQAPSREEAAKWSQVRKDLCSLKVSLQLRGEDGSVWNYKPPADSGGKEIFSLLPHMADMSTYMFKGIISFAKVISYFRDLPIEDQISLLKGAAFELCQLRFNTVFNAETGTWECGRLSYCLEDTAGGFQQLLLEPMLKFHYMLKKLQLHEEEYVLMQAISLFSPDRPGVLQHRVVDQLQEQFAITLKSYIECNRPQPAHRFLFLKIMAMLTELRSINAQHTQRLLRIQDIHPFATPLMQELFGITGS
Outline: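 Luminescent PXR reporter read (ONE-Glo) after a CellTiter-Fluor viability read, following 24 h, 37C treatment of HepG2 cells stably carrying hPXR-Luc.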

[15] = molecular target: Nuclear receptor subfamily 1 group I member 2 (Homo sapiens) (UniProt O75469); test: Dual reporter qHTS for antagonist of Pregnane X Receptor (hPXR) against the NCATS DSHEA and TCM libraries: Luminescence Readout (AID 1920060);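 also: HepG2 cells carrying hPXR luciferase reporter stimulated with rifampicin at 2 µM; 0% is about no effect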
Outline: (§2)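 In antagonist mode, 2 uM rifampicin was added to hPXR-Luc HepG2 cells alongside test substances, incubated 24 h at 37 C; luminescence gave reporter activity, and CellTiter-Fluor fluorescence (405/540 nm) gave viability.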

[16] = Dual reporter qHTS for antagonist of Pregnane X Receptor (hPXR) against the NCATS DSHEA and TCM libraries: Fluorescence Readout (AID 1920061); also: 0% is about no effect
Outline: as §2

COc1ccc(C(C)=O)c(O)c1
inactive: Potency [1] | Potency [2] | Potency [3] | Potency [4] | Potency [5]

N=S(=O)(O)Cc1noc2ccccc12
inactive: Potency [6] | Potency [1] | Potency [2] | Potency [3] | Potency [4]

C=C(C)[C@@H]1CC=C(C=O)CC1
inactive: Potency [1] | Potency [2] | Potency [3] | Potency [4] | outcome [7] | outcome [8] | outcome [9] | outcome [10] | Potency [11] | max response [12] -1.03% | outcome [13] | outcome [14] | outcome [15] | outcome [16]

CCCCCCCCCC=O
inactive: Potency [1] | Potency [2] | Potency [3] | Potency [4] | Potency [5]

COC(=O)C1=C(C)NC(C)=C([N+](=O)[O-])C1c1ccccc1C(F)(F)F (centres undefined)
inactive: Potency [6] | Potency [1] | Potency [2] | Potency [3] | Potency [4]

COc1cccc(OC)c1OCCNCC1CSc2ccccc2O1 (centres undefined)
inactive: Potency [6] | Potency [1] | Potency [2] | Potency [3] | Potency [4]
